# Measured values as given in the supplement of paper PMC4466140.
# What was measured:
# Assay in all cases: SPOT peptide array binding signal intensity (averaged, normalized) (arbitrary units (background-subtracted, floor 0; scale differs between SH3 domains)); higher = stronger binding of the SH3 domain to the peptide
# AgAbp1 = biological target: AgAbp1
# Outline: (§1)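 SH3 domains from four yeast species were expressed as GST fusions in E. coli BL21(DE3) and purified on glutathione Sepharose. Each was incubated at 10 μg/ml overnight at 4°C in TBS-based blocking buffer on cellulose membranes bearing synthetic 15-mer peptides, in which serines replaced cysteines. Bound protein was detected with anti-GST antibody, an HRP anti-mouse secondary and luminol, then imaged and quantified with Genespotter. The binding signal is the normalized, background-subtracted spot intensity averaged over replicates, in arbitrary units that are not the same from one domain to another.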
# AgBbc1 = biological target: AgBbc1
# Outline: as §1
# AgBem1-D1 = biological target: AgBem1-D1
# Outline: as §1
# AgBzz1-D1 = biological target: AgBzz1-D1
# Outline: as §1
# AgBzz1-D2 = biological target: AgBzz1-D2
# Outline: as §1
# AgCyk3 = biological target: AgCyk3
# Outline: as §1
# AgFus1 = biological target: AgFus1
# Outline: as §1
# AgHof1 = biological target: AgHof1
# Outline: as §1
# AgHse1 = biological target: AgHse1
# Outline: as §1
# AgLsb1 = biological target: AgLsb1
# Outline: as §1
# AgLsb4 = biological target: AgLsb4
# Outline: as §1
# AgMyo5 = biological target: AgMyo5
# Outline: as §1
# AgNbp2 = biological target: AgNbp2
# Outline: as §1
# AgRvs167 = biological target: AgRvs167
# Outline: as §1
# AgSho1 = biological target: AgSho1
# Outline: as §1
# AgSla1-D1-D2 = biological target: AgSla1-D1-D2
# Outline: as §1
# AgSla1-D3 = biological target: AgSla1-D3
# Outline: as §1
# CaAbp1-D1 = biological target: CaAbp1-D1
# Outline: as §1
# CaAbp1-D2 = biological target: CaAbp1-D2
# Outline: as §1
# CaBbc1 = biological target: CaBbc1
# Outline: as §1
# CaBem1-D1 = biological target: CaBem1-D1
# Outline: as §1
# CaBzz1-D1 = biological target: CaBzz1-D1
# Outline: as §1
# CaBzz1-D2 = biological target: CaBzz1-D2
# Outline: as §1
# CaCyk3 = biological target: CaCyk3
# Outline: as §1
# CaFus1 = biological target: CaFus1
# Outline: as §1
# CaHof1 = biological target: CaHof1
# Outline: as §1
# CaHse1 = biological target: CaHse1
# Outline: as §1
# CaLsb1 = biological target: CaLsb1
# Outline: as §1
# CaLsb4 = biological target: CaLsb4
# Outline: as §1
# CaMyo5 = biological target: CaMyo5
# Outline: as §1
# CaNbp2 = biological target: CaNbp2
# Outline: as §1
# CaRvs167 = biological target: CaRvs167
# Outline: as §1
# CaRvs167-3 = biological target: CaRvs167-3
# Outline: as §1
# CaSho1 = biological target: CaSho1
# Outline: as §1
# CaSla1-D1-D2 = biological target: CaSla1-D1-D2
# Outline: as §1
# CaSla1-D3 = biological target: CaSla1-D3
# Outline: as §1
# ScAbp1 = biological target: ScAbp1
# Outline: as §1
# ScBbc1 = biological target: ScBbc1
# Outline: as §1
# ScBem1-D1 = biological target: ScBem1-D1
# Outline: as §1
# ScBzz1-D1 = biological target: ScBzz1-D1
# Outline: as §1
# ScBzz1-D2 = biological target: ScBzz1-D2
# Outline: as §1
# ScCyk3 = biological target: ScCyk3
# Outline: as §1
# ScFus1 = biological target: ScFus1
# Outline: as §1
# ScHof1 = biological target: ScHof1
# Outline: as §1
# ScHse1 = biological target: ScHse1
# Outline: as §1
# ScLsb1 = biological target: ScLsb1
# Outline: as §1
# ScLsb2 = biological target: ScLsb2
# Outline: as §1
# ScLsb3 = biological target: ScLsb3
# Outline: as §1
# ScLsb4 = biological target: ScLsb4
# Outline: as §1
# ScMyo3 = biological target: ScMyo3
# Outline: as §1
# ScMyo5 = biological target: ScMyo5
# Outline: as §1
# ScNbp2 = biological target: ScNbp2
# Outline: as §1
# ScPex13 = biological target: ScPex13
# Outline: as §1
# ScRvs167 = biological target: ScRvs167
# Outline: as §1
# ScSho1 = biological target: ScSho1
# Outline: as §1
# ScSla1-D1-D2 = biological target: ScSla1-D1-D2
# Outline: as §1
# ScSla1-D3 = biological target: ScSla1-D3
# Outline: as §1
# SpAbp1-D1 = biological target: SpAbp1-D1
# Outline: as §1
# SpBbc1 = biological target: SpBbc1
# Outline: as §1
# SpBzz1-D1 = biological target: SpBzz1-D1
# Outline: as §1
# SpBzz1-D2 = biological target: SpBzz1-D2
# Outline: as §1
# SpCyk3 = biological target: SpCyk3
# Outline: as §1
# SpHof1 = biological target: SpHof1
# Outline: as §1
# SpHof1-2 = biological target: SpHof1-2
# Outline: as §1
# SpHof1-3 = biological target: SpHof1-3
# Outline: as §1
# SpHse1 = biological target: SpHse1
# Outline: as §1
# SpLsb1 = biological target: SpLsb1
# Outline: as §1
# SpLsb4 = biological target: SpLsb4
# Outline: as §1
# SpMyo1 = biological target: SpMyo1
# Outline: as §1
# SpNbp2 = biological target: SpNbp2
# Outline: as §1
# SpPex13 = biological target: SpPex13
# Outline: as §1
# SpRvs167 = biological target: SpRvs167
# Outline: as §1
# SpSla1-D1-D2 = biological target: SpSla1-D1-D2
# Outline: as §1
# SpSla1-D3 = biological target: SpSla1-D3
# Outline: as §1
binder,measurement,setting,value
RKNRAPPQRPRFNRD,SPOT peptide array binding signal intensity,AgAbp1,958
same,SPOT peptide array binding signal intensity,AgBbc1,476
same,SPOT peptide array binding signal intensity,AgBem1-D1,438
same,SPOT peptide array binding signal intensity,AgBzz1-D1,256
same,SPOT peptide array binding signal intensity,AgBzz1-D2,154
same,SPOT peptide array binding signal intensity,AgCyk3,16
same,SPOT peptide array binding signal intensity,AgFus1,501
same,SPOT peptide array binding signal intensity,AgHof1,142
same,SPOT peptide array binding signal intensity,AgHse1,631
same,SPOT peptide array binding signal intensity,AgLsb1,230
same,SPOT peptide array binding signal intensity,AgLsb4,131
same,SPOT peptide array binding signal intensity,AgMyo5,6.5
same,SPOT peptide array binding signal intensity,AgNbp2,3290
same,SPOT peptide array binding signal intensity,AgRvs167,7
same,SPOT peptide array binding signal intensity,AgSho1,37
same,SPOT peptide array binding signal intensity,AgSla1-D1-D2,474
same,SPOT peptide array binding signal intensity,AgSla1-D3,52
same,SPOT peptide array binding signal intensity,CaAbp1-D1,924
same,SPOT peptide array binding signal intensity,CaAbp1-D2,998
same,SPOT peptide array binding signal intensity,CaBbc1,1240
same,SPOT peptide array binding signal intensity,CaBem1-D1,65.5
same,SPOT peptide array binding signal intensity,CaBzz1-D1,1760
same,SPOT peptide array binding signal intensity,CaBzz1-D2,1020
same,SPOT peptide array binding signal intensity,CaCyk3,342
same,SPOT peptide array binding signal intensity,CaFus1,758
same,SPOT peptide array binding signal intensity,CaHof1,0.75
same,SPOT peptide array binding signal intensity,CaHse1,149
same,SPOT peptide array binding signal intensity,CaLsb1,5.5
same,SPOT peptide array binding signal intensity,CaLsb4,698
same,SPOT peptide array binding signal intensity,CaMyo5,10.2
same,SPOT peptide array binding signal intensity,CaNbp2,1750
same,SPOT peptide array binding signal intensity,CaRvs167,31.5
same,SPOT peptide array binding signal intensity,CaRvs167-3,53
same,SPOT peptide array binding signal intensity,CaSho1,423
same,SPOT peptide array binding signal intensity,CaSla1-D1-D2,1480
same,SPOT peptide array binding signal intensity,CaSla1-D3,15
same,SPOT peptide array binding signal intensity,ScAbp1,153
same,SPOT peptide array binding signal intensity,ScBbc1,338
same,SPOT peptide array binding signal intensity,ScBem1-D1,26
same,SPOT peptide array binding signal intensity,ScBzz1-D1,162
same,SPOT peptide array binding signal intensity,ScBzz1-D2,16.5
same,SPOT peptide array binding signal intensity,ScCyk3,138
same,SPOT peptide array binding signal intensity,ScFus1,293
same,SPOT peptide array binding signal intensity,ScHof1,1.5
same,SPOT peptide array binding signal intensity,ScHse1,1230
same,SPOT peptide array binding signal intensity,ScLsb1,248
same,SPOT peptide array binding signal intensity,ScLsb2,119
same,SPOT peptide array binding signal intensity,ScLsb3,1430
same,SPOT peptide array binding signal intensity,ScLsb4,53
same,SPOT peptide array binding signal intensity,ScMyo3,22
same,SPOT peptide array binding signal intensity,ScMyo5,14.5
same,SPOT peptide array binding signal intensity,ScNbp2,4260
same,SPOT peptide array binding signal intensity,ScPex13,88.8
same,SPOT peptide array binding signal intensity,ScRvs167,238
same,SPOT peptide array binding signal intensity,ScSho1,845
same,SPOT peptide array binding signal intensity,ScSla1-D1-D2,1900
same,SPOT peptide array binding signal intensity,ScSla1-D3,49
same,SPOT peptide array binding signal intensity,SpAbp1-D1,917
same,SPOT peptide array binding signal intensity,SpBbc1,54
same,SPOT peptide array binding signal intensity,SpBzz1-D1,853
same,SPOT peptide array binding signal intensity,SpBzz1-D2,9.75
same,SPOT peptide array binding signal intensity,SpCyk3,10
same,SPOT peptide array binding signal intensity,SpHof1,285
same,SPOT peptide array binding signal intensity,SpHof1-2,16.2
same,SPOT peptide array binding signal intensity,SpHof1-3,360
same,SPOT peptide array binding signal intensity,SpHse1,367
same,SPOT peptide array binding signal intensity,SpLsb1,154
same,SPOT peptide array binding signal intensity,SpLsb4,793
same,SPOT peptide array binding signal intensity,SpMyo1,15.5
same,SPOT peptide array binding signal intensity,SpNbp2,726
same,SPOT peptide array binding signal intensity,SpPex13,30
same,SPOT peptide array binding signal intensity,SpRvs167,98.7
same,SPOT peptide array binding signal intensity,SpSla1-D1-D2,61
same,SPOT peptide array binding signal intensity,SpSla1-D3,7.5
LYEAMPPTLPHRDWK,SPOT peptide array binding signal intensity,AgAbp1,1
same,SPOT peptide array binding signal intensity,AgBbc1,2.5
same,SPOT peptide array binding signal intensity,AgBem1-D1,13.5
same,SPOT peptide array binding signal intensity,AgBzz1-D1,≤ 0
same,SPOT peptide array binding signal intensity,AgBzz1-D2,≤ 0
same,SPOT peptide array binding signal intensity,AgCyk3,2
same,SPOT peptide array binding signal intensity,AgFus1,33
same,SPOT peptide array binding signal intensity,AgHof1,0.5
same,SPOT peptide array binding signal intensity,AgHse1,50
same,SPOT peptide array binding signal intensity,AgLsb1,30.5
same,SPOT peptide array binding signal intensity,AgLsb4,518
same,SPOT peptide array binding signal intensity,AgMyo5,0.5
same,SPOT peptide array binding signal intensity,AgNbp2,154
same,SPOT peptide array binding signal intensity,AgRvs167,30.2
same,SPOT peptide array binding signal intensity,AgSho1,26.5
same,SPOT peptide array binding signal intensity,AgSla1-D1-D2,≤ 0
same,SPOT peptide array binding signal intensity,AgSla1-D3,≤ 0
same,SPOT peptide array binding signal intensity,CaAbp1-D1,8
same,SPOT peptide array binding signal intensity,CaAbp1-D2,1.5
same,SPOT peptide array binding signal intensity,CaBbc1,16.5
same,SPOT peptide array binding signal intensity,CaBem1-D1,16
same,SPOT peptide array binding signal intensity,CaBzz1-D1,50.5
same,SPOT peptide array binding signal intensity,CaBzz1-D2,27.2
same,SPOT peptide array binding signal intensity,CaCyk3,≤ 0
same,SPOT peptide array binding signal intensity,CaFus1,327
same,SPOT peptide array binding signal intensity,CaHof1,0.5
same,SPOT peptide array binding signal intensity,CaHse1,150
same,SPOT peptide array binding signal intensity,CaLsb1,0.5
same,SPOT peptide array binding signal intensity,CaLsb4,806
same,SPOT peptide array binding signal intensity,CaMyo5,12
